Efflux pump inh – inhibitors of Candida antifungal efflux pumps expressed in yeast. S. cerevisiae Candida pump triplex, Nile Red efflux. inhibition, % at 10 µM. 330,000 tested, 0.44% active. AID 485275;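 active = plate passing quality check with inhibition over a set limit, or well fluorescence over plate mean plus 4 SD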;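 note: Nile Red retained in pooled yeast measured as flow cytometry median fluorescence; higher means more Nile Red kept so more efflux inhibition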
CIT2 TOR yeast – modulators of TOR pathway CIT2-GFP in S. cerevisiae | S. cerevisiae CIT2-GFP strain, flow cytometry, 3 h; 100 means same as DMSO wells | GFP response vs DMSO, % at 10 µM | 320,000 tested, 0.065% active | AID 2029;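 active = GFP response relative to DMSO above a set limit, near the screen mean plus 3 SD, cut at about 150% in these data; inconclusive = Fewer than 70 cells measured for a yeast strain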;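 note: ratio of well median GFP fluorescence to mean of DMSO wells on the plate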
MEP2 TOR yeast – alters MEP2-GFP fluorescence in TOR pathway yeast screen; GFP response vs DMSO, % at 10 µM; AID 2016; S. cerevisiae MEP2-GFP strain, flow cytometry GFP, 3 h; 100% = DMSO control level; 330,000 tested, 0.51% active;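 active = GFP response versus DMSO above a set limit, roughly screen mean plus 3 SD, cut at about 180% in these data; inconclusive = fewer than 70 cells counted for a yeast strain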;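 note: median GFP fluorescence of the barcode-gated MEP2-GFP cells per well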
LAP4-GFP MLPCN – alters LAP4-GFP fluorescence in TOR pathway yeast screen; S. cerevisiae LAP4-GFP multiplex, flow cytometry GFP, 3 h; median GFP as percent of DMSO wells; 320,000 tested, 0.34% active; GFP response vs DMSO, % at 10 µM;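 active = GFP response vs DMSO above a set limit, about the screen mean plus 3 SD, cut at about 150% in these data; inconclusive = under 70 cell events counted for the yeast strain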
RPL19A TOR yeast – alters RPL19A-GFP fluorescence in TOR pathway yeast screen; S. cerevisiae RPL19A-GFP strain, flow cytometry, 3 h; active compounds read low; percent response vs DMSO, % at 10 µM; 330,000 tested, 0.3% active;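 active = percent response vs DMSO below 50%; inconclusive = fewer than 70 events counted for the yeast strain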;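 note: median channel GFP fluorescence of the barcoded RPL19A-GFP strain; lower means less RPL19A-GFP as with rapamycin TOR inhibition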
AGP1 TOR yeast – modulators of TOR pathway AGP1-GFP in S. cerevisiae; S. cerevisiae AGP1-GFP multiplex flow cytometry, 3 h; GFP as percent of DMSO wells; GFP response vs DMSO, % at 10 µM; 320,000 tested, 0.02% active;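 active = GFP response relative to DMSO above a set limit, near screen average plus 3 SD, cut at about 150% in these data; inconclusive = fewer than 70 cells counted for the yeast strain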;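 note: median GFP channel fluorescence of the gated AGP1 strain per well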
Each line names hits and unclear results; the compound was inactive in the other large screens; [ ] = another dose, or the depositor's remark. Hits are enriched below; roughly 1.3% of the tested compounds scored in any of these assays.

CC[C@@]1(O)C(=O)OCc2c1cc1n(c2=O)Cc2cc3ccccc3nc2-1	LAP4-GFP MLPCN 160.1
Cc1cc(C=C2C(=O)N(C)C(=S)N(C)C2=O)c(C)n1-c1ccncc1	LAP4-GFP MLPCN 156.9
COc1ccc(OC)c(C(O)C2CCCCN2)c1 (centres undefined)	none
C/C(=N\NP(=S)(c1ccccc1)c1ccccc1)c1ccc(O)cc1O	none
ClCCOCCCl	none
CCN(CC)c1ccc(/C=C2\C(=O)NC(=O)N(CC3CCCO3)C2=O)cc1 (centres undefined)	none
COc1cc(/C=C/C(=O)c2c(O)n(CCc3ccccc3)c(=O)[nH]c2=O)ccc1O	MEP2 TOR yeast 585.0
O=c1[nH]c(=O)n(-c2ccccc2Cl)c(O)c1C=NCCN1CCCCC1	none
N#CC(C#N)=NNc1ccc(-n2ccc(C(F)(F)F)n2)cc1	LAP4-GFP MLPCN 198.0
CC1N=C(c2ccccc2Cl)c2cc(Br)ccc2NC1=O (centres undefined)	none
O=c1[nH]c(=O)n(Cc2ccc(F)cc2)c(O)c1C=NCCN1CCCCC1	MEP2 TOR yeast 178.5
CN1C(=O)C(=Cc2ccc(SC3CCCCC3)o2)C(=O)N(C)C1=O	LAP4-GFP MLPCN 151.5
CCN(CC)c1ccc(/C=C/[N+](=O)[O-])cc1	LAP4-GFP MLPCN 160.3
Cc1nccn1Cc1ccc(Cl)nc1	none
CCOC(=O)C(O)(c1ccc(NC(=S)NC(=O)c2ccc(Cl)cc2Cl)c(C)c1)C(F)(F)F (centres undefined)	CIT2 TOR yeast inconclusive, MEP2 TOR yeast 214.8[may fluoresce violet], LAP4-GFP MLPCN inconclusive, RPL19A TOR yeast 27.6[may fluoresce violet], AGP1 TOR yeast inconclusive
Cc1cc(N=Nc2ccccc2C)ccc1N	none
Cc1ccc(/C=C2\C(=O)NC(=O)N(CC3CCCO3)C2=O)s1 (centres undefined)	LAP4-GFP MLPCN 191.1
COc1ccc2c(c1)[nH]c1c(C)nccc12	none
N/C(=N/[N+](=O)[O-])N1CCN(C(=O)c2ccc(Cl)cc2)CC1	none
CN(C)CC1CSCCC1(O)c1ccc(Cl)cc1 (centres undefined)	CIT2 TOR yeast inconclusive, MEP2 TOR yeast 205.1[may fluoresce violet], RPL19A TOR yeast 44.6[may fluoresce violet], AGP1 TOR yeast inconclusive
COc1ccc2[nH]cc(C3=CCNCC3)c2c1	CIT2 TOR yeast 170.8, MEP2 TOR yeast 182.5, LAP4-GFP MLPCN 173.5
O=C1NC(=S)N(c2ccccc2)C(=O)/C1=C/c1ccco1	LAP4-GFP MLPCN 157.3
c1ccc(C2NCCc3[nH]cnc32)cc1 (centres undefined)	none
CN(C)CC1CSCCC1(O)c1ccc(C(F)(F)F)cc1 (centres undefined)	none
CC(=O)Nc1cc(C(=O)N2CCC3(CC2)OCCO3)ccc1Sc1ccc(F)cc1	none
O=C(/C=C/c1ccccc1)c1c(O)n(CCc2ccccc2)c(=O)[nH]c1=O	none
COC(=O)C1=C(c2ccc(OC)c(OC)c2)C[C@@H]2CC[C@H]1N2C(=O)N1CCOCC1	none
C[C@]12CCC3C(CC[C@H]4C[C@@H](O)CC[C@]34C)C1CC[C@@]2(O)C(F)(F)F (some centres undefined)	none
CC(=O)OC1N=C(c2ccccc2)c2cc(Br)ccc2NC1=O (centres undefined)	none
CC(=O)O[C@H]1CC[C@@]2(C)[C@H](C1)C(=O)C[C@H]1[C@@H]3CC[C@@H]4[C@@H](CN5C[C@@H](C)CC[C@H]5[C@@]4(C)O)[C@@H]3C[C@@H]12	none
C[CH2][Hg][S]c1ccccc1C(=O)O	Efflux pump inh 3.0
COc1ccc2c3c([nH]c2c1)C(C)=NCC3	CIT2 TOR yeast inconclusive, MEP2 TOR yeast 259.1[may fluoresce violet]
Nc1ccc(N=Nc2ccccc2)cc1	LAP4-GFP MLPCN 190.0
Cc1ccnc(-n2c(C)cc(C=C3C(=O)N(C)C(=S)N(C)C3=O)c2C)c1	none
O=C(c1ccccc1)c1ccc(N=Nc2c(O)[nH]c(=O)[nH]c2=O)cc1	CIT2 TOR yeast inconclusive, MEP2 TOR yeast 226.5[may fluoresce violet]
CC1CN2c3ccc([N+](=O)[O-])cc3CC3(C(=O)N(C)C(=O)N(C)C3=O)C2C(C)O1 (centres undefined)	none
COc1cc2c(cc1OC)C(C(=O)NC(C)C)C1CCCCN1C2=O (centres undefined)	CIT2 TOR yeast inconclusive, MEP2 TOR yeast 498.2[may fluoresce violet], RPL19A TOR yeast 30.5[may fluoresce violet], AGP1 TOR yeast inconclusive
O=C1NC(=O)N(CCc2ccc(F)cc2)C(=O)/C1=C/c1ccco1	LAP4-GFP MLPCN 181.6
C[N+]1(CC2COC(c3ccco3)O2)CCCCC1 (centres undefined)	CIT2 TOR yeast inconclusive, MEP2 TOR yeast 249.1[may fluoresce violet]
O=C(O)c1cccc(N=Nc2c(O)[nH]c(=O)[nH]c2=O)c1	none
CCN(CC)c1ccccc1	none
O=[N+]([O-])c1cccc(NP(=O)(Oc2ccccc2)Oc2ccccc2)c1	none
CC[C@H](C)/C=C(C)/C=C/C1=CC2=C(Cl)C(=O)[C@](C)(OC(C)=O)C(=O)C2=CO1	CIT2 TOR yeast inconclusive, RPL19A TOR yeast 38.4[may fluoresce violet]
O=C1C(Cl)=CC(=Nc2ccc(O)cc2)C=C1Cl	none
CC1=NCCc2c1[nH]c1cc(O)ccc21	CIT2 TOR yeast inconclusive, MEP2 TOR yeast 197.1[may fluoresce violet]
CC(=O)OC1N=C(c2ccc(Cl)cc2)c2cc(Br)ccc2NC1=O (centres undefined)	CIT2 TOR yeast inconclusive, MEP2 TOR yeast 451.1[may fluoresce violet]
CN1[C@@H]2CC[C@H]1CC(OC(=O)C1C=Nc3ccccc31)C2 (some centres undefined)	MEP2 TOR yeast 177.3, LAP4-GFP MLPCN 185.7

Compound activity as filed in PubChem BioAssay.
